# Test system: LXRa:RXRa (NR concentration 270 nM, RXRa partner concentration 90 nM)
# Experiment: PBM binding z-score (relative to random genomic background probes); higher = stronger binding; sequences stand for … in GC…GCGATTGACAGCGTAGAATGAAGG
# How it was run: (§1)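 Regression normalization was applied to scanned fluorescence from custom Agilent 4×180K protein-binding microarrays. Before scanning, arrays were incubated 1 h with ligand-free nuclear receptor dimers, and binding was detected with antibodies against each partner (one per run). Binding z-scores use the random background probes as reference.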
row,Sequence,PBM binding z-score
1,CCGAGTAGGTTACGAGGGGGCATTCAATGCGAAT,7.34
2,CCGAGTAGGTTACGAGGGGGCATTTAGTGCGAAT,7.16
3,TCGAGTAGGTTACGGGGGGATTCAGGGATGAAGA,2.87
4,CTGAGTAGGTTACGAGGGGGCATTCAGTGCGAAT,7.17
5,CTATGTAGGTTAAGGGGGTCATACAGTTTGAAAG,5.02
6,CTATGTAGGTTAAGGGGGTCTTTCAGTTTGAAAG,1.5
7,CCGAGTAGGTTACGAGGGGGCAATCAGTGCGAAT,6.66
8,CCGAGTAGGTTACCAGGGGGCATTCAGTGCGAAT,7.81
9,TCGAGTCGGTTACGGGGGCATTCAGGGATGAAGA,1.82
10,TCGAGTAGGTTACGGGGACATTCAGGGATGAAGA,0.995
11,CTATGTAGGTTAAGGGGGTCATTCCGTTTGAAAG,5.26
12,CTATGTAGGTTGAGGGGGTCATTCAGTTTGAAAG,4.82
13,CCGAGTGGGTTACGAGGGGGCATTCAGTGCGAAT,6.93
14,CCGAGTAGGTTATGAGGGGGCATTCAGTGCGAAT,6.86
15,CCGAGTAGGTAACGAGGGGGCATTCAGTGCGAAT,5.77
16,CCGGGTAGGTTACGAGGGGGCATTCAGTGCGAAT,7.2
17,CCGAGTAGCTTACGAGGGGGCATTCAGTGCGAAT,1.73
18,CTATGAAGGTTAAGGGGGTCATTCAGTTTGAAAG,5.4
19,CCGAGTAGGTTACGAGGAGGCATTCAGTGCGAAT,4.4
20,CTCTGTAGGTTAAGGGGGTCATTCAGTTTGAAAG,5.1

row,Sequence,PBM binding z-score
1,CTATGGAGGTTAAGGGGGTCATTCAGTTTGAAAG,5.63
2,TCGAGTAGGTTACGGGGGCATTCACGGATGAAGA,2.89
3,CTATGTAGGTTAAGGGGGTCATTCAGTTTGAAAG,5.08
4,CCGAGTAGGTTACGAGGGGGCCTTCAGTGCGAAT,2.66
5,CCGAGTAGGTTACGAGGGGGCATTCACTGCGAAT,7.18
6,CCGAGTAGGTTACGAGGGGGCATTCATTGCGAAT,6.78
7,CTATATAGGTTAAGGGGGTCATTCAGTTTGAAAG,5.57
8,CAGAGTAGGTTACGAGGGGGCATTCAGTGCGAAT,7.18
9,CTATGTAGGTTAAGGGGTTCATTCAGTTTGAAAG,3.21
10,CCGAGTAGGTTACGAGGCGGCATTCAGTGCGAAT,0.596
11,CTAAGTAGGTTAAGGGGGTCATTCAGTTTGAAAG,4.96
12,TCGAGTAGGCTACGGGGGCATTCAGGGATGAAGA,1.1
13,CCATGTAGGTTAAGGGGGTCATTCAGTTTGAAAG,4.71
14,CTATGTAGGTTAAGGGTGTCATTCAGTTTGAAAG,1.2
15,CTATGTAGGCTAAGGGGGTCATTCAGTTTGAAAG,3.81
16,CCGAGTAGGTTACGAGGGGGCTTTCAGTGCGAAT,3.54
17,CTATGTAGGTTAAGGGGGTCATTCGGTTTGAAAG,4.84
18,CTATGTTGGTTAAGGGGGTCATTCAGTTTGAAAG,4.68
19,CCGAGTAGGTTACGAGGGGGCATCCAGTGCGAAT,6.84

# Test system: LXRa homodimer (NR concentration 270 nM)
# Experiment: as above
# How it was run: as §1
row,Sequence,PBM binding z-score
1,CCGAGTAGGTTACGAGGGGGCATTCAATGCGAAT,1.1
2,CCGAGTAGGTTACGAGGGGGCATTTAGTGCGAAT,1.74
3,TCGAGTAGGTTACGGGGGGATTCAGGGATGAAGA,1.21
4,CTGAGTAGGTTACGAGGGGGCATTCAGTGCGAAT,2.04
5,CTATGTAGGTTAAGGGGGTCATACAGTTTGAAAG,1.99
6,CTATGTAGGTTAAGGGGGTCTTTCAGTTTGAAAG,0.399
7,CCGAGTAGGTTACGAGGGGGCAATCAGTGCGAAT,0.917
8,CCGAGTAGGTTACCAGGGGGCATTCAGTGCGAAT,3.59
9,TCGAGTCGGTTACGGGGGCATTCAGGGATGAAGA,0.317
10,TCGAGTAGGTTACGGGGACATTCAGGGATGAAGA,-0.0512
11,CTATGTAGGTTAAGGGGGTCATTCCGTTTGAAAG,3.1
12,CTATGTAGGTTGAGGGGGTCATTCAGTTTGAAAG,2
13,CCGAGTGGGTTACGAGGGGGCATTCAGTGCGAAT,0.977
14,CCGAGTAGGTTATGAGGGGGCATTCAGTGCGAAT,1.95
15,CCGAGTAGGTAACGAGGGGGCATTCAGTGCGAAT,0.734
16,CCGGGTAGGTTACGAGGGGGCATTCAGTGCGAAT,1.5
17,CCGAGTAGCTTACGAGGGGGCATTCAGTGCGAAT,0.701
18,CTATGAAGGTTAAGGGGGTCATTCAGTTTGAAAG,3.45
19,CCGAGTAGGTTACGAGGAGGCATTCAGTGCGAAT,-0.319
20,CTCTGTAGGTTAAGGGGGTCATTCAGTTTGAAAG,3.51

row,Sequence,PBM binding z-score
1,CTATGGAGGTTAAGGGGGTCATTCAGTTTGAAAG,4.04
2,TCGAGTAGGTTACGGGGGCATTCACGGATGAAGA,0.361
3,CTATGTAGGTTAAGGGGGTCATTCAGTTTGAAAG,3.54
4,CCGAGTAGGTTACGAGGGGGCCTTCAGTGCGAAT,0.0596
5,CCGAGTAGGTTACGAGGGGGCATTCACTGCGAAT,1.26
6,CCGAGTAGGTTACGAGGGGGCATTCATTGCGAAT,1.16
7,CTATATAGGTTAAGGGGGTCATTCAGTTTGAAAG,2.95
8,CAGAGTAGGTTACGAGGGGGCATTCAGTGCGAAT,2.11
9,CTATGTAGGTTAAGGGGTTCATTCAGTTTGAAAG,2.34
10,CCGAGTAGGTTACGAGGCGGCATTCAGTGCGAAT,-0.363
11,CTAAGTAGGTTAAGGGGGTCATTCAGTTTGAAAG,3.1
12,TCGAGTAGGCTACGGGGGCATTCAGGGATGAAGA,-0.259
13,CCATGTAGGTTAAGGGGGTCATTCAGTTTGAAAG,3.76
14,CTATGTAGGTTAAGGGTGTCATTCAGTTTGAAAG,0.0163
15,CTATGTAGGCTAAGGGGGTCATTCAGTTTGAAAG,0.999
16,CCGAGTAGGTTACGAGGGGGCTTTCAGTGCGAAT,0.44
17,CTATGTAGGTTAAGGGGGTCATTCGGTTTGAAAG,2.94
18,CTATGTTGGTTAAGGGGGTCATTCAGTTTGAAAG,3.82
19,CCGAGTAGGTTACGAGGGGGCATCCAGTGCGAAT,1.45

# Source: the supplement of paper PMC6555819
